Measured values reported in PubChem BioAssay (NCI).
The panel holds about 83,000 compounds, 20% with a hit somewhere; the sample as a whole holds those more often.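 For each line, cells grew in 96-well plates with the test compound present at a single concentration for 48 hours.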 A number with no mark means an inactive call. Active and inactive are the calls of the source. How the source made its calls: active means growth percent below 10; inactive means the rest.

What was measured:
Test in all cases: NCI-60 one-dose screen, 48 h (100 = growth as untreated, 0 = no growth, -100 = all killed)
Conditions in all cases: 10 µM unless noted
[1] = tested on: NCI-H23 lung
[2] = tested on: NCI-H226 lung
[3] = tested on: NCI-H322M lung
[4] = tested on: HOP-62 NSCLC
[5] = tested on: NCI-H460 lung
[6] = tested on: HOP-92 NSCLC
[7] = tested on: NCI-H522 lung
[8] = tested on: A549/ATCC NSCLC
[9] = tested on: 786-0 renal
[10] = tested on: COLO 205 colon
[11] = tested on: DU-145 prostate
[12] = tested on: K-562 leukemia
[13] = tested on: MALME-3M melanoma
[14] = tested on: MDA-MB-231 breast
[15] = tested on: RXF 393 renal
[16] = tested on: SF-268 CNS
[17] = tested on: SF-295 CNS
[18] = tested on: SF-539 CNS
[19] = tested on: UACC-257 melanoma
[20] = tested on: M14 melanoma

| SMILES | growth [1] | growth [2] [%] | growth [3] [%] | growth [4] | growth [5] | growth [6] | growth [7] | growth [8] | growth [9] | growth [10] [%] | growth [11] [%] | growth [12] | growth [13] | growth [14] [%] | growth [15] [%] | growth [16] [%] | growth [17] | growth [18] | growth [19] | growth [20] |
| --- | --- | --- | --- | --- | --- | --- | --- | --- | --- | --- | --- | --- | --- | --- | --- | --- | --- | --- | --- | --- |
| C=CCn1cc(-c2nc3ccccc3s2)c2cc(-c3ccc4c5c(cccc35)C(=O)N(CCO)C4=O)ccc21 | 99.7% | 90.3 | 98.8 | 90.6% | 98.1% | 78.7% | 88.7% | 95% | 97.6% | 116 | 107 | 90.8% | 119% | 85.2 | 100 | 90.5 | 91.2% | 104% | 107% | 106% |
| Cc1nc(N/N=C/c2cn(-c3ccccc3)nc2-c2cc3ccccc3oc2=O)sc1N=Nc1ccccc1 | 93.7% | 95.4 | 104 | 66% | 99.7% | 97.1% | 66.2% | 96.6% | 97.3% | 105 | 105 | 34% | 89.6% | 87.7 | 94.6 | 94.9 | 81.6% | 87.7% | 94.5% | 70.7% |
| COc1cc([C@@H](CCO)C[C@H](C)c2ccc3ccccc3c2)cc(OC)c1OC | 54.6% | 56.4 | 46.7 | 40.6% | 17.3% | 30.8% | -7.95% (active) | 46.8% | 28% | 16.1 | 47.1 | 12.1% | 44.5% | 43.8 | 32.3 | 48.9 | 19.6% | 9.87% (active) | 60.6% | 15.5% |
| C/C(=N\Nc1ccccc1)c1ccc(NC2=CC(=O)c3ccccc3C2=O)cc1 | 21.4% | 80.8 | 79 | 46.1% | 23.5% | 113% | 42.9% | 48.5% | 94.1% |  | 50.7 | 19.4% | -65% (active) | 62.4 | 92.1 | 64.4 | 55.2% | 92.9% | 67.9% | 26.3% |
| Cc1cc(O)c(=O)cc2c1C[C@H]1CC(C)(C)/C=C/C[C@]3(C)Oc4cc(=O)c(O)cc(C)c4C[C@H]3C[C@H](O)[C@@]1(C)O2 | -16.7% (active) | 11.9 | 24.3 | 0.636% (active) | -6.53% (active) | 2.97% (active) | -24.9% (active) | -7.87% (active) | -1.45% (active) |  | 22.3 | 1.9% (active) | 0.782% (active) | 13.5 | 19.8 | 18.5 | 3.52% (active) | 6.95% (active) | -6.56% (active) | -34% (active) |
| CCOC(=O)c1cnn(CC(C)O)c1NC(=O)NCc1cccc(F)c1 (stereo not drawn) | 97.5% | 103 | 97.7 | 100% | 105% | 68% | 66% | 100% | 95.1% | 118 | 96.7 | 81.1% | 99.2% | 106 | 111 | 101 | 99.9% | 98.2% | 99.7% | 83.2% |
| COc1ccc(NC(=O)c2ccc(Nc3ncnc4c3cnn4-c3cccc(F)c3)cc2)cc1 | 103% | 103 | 103 | 101% | 102% | 96.4% | 96.9% | 101% | 104% | 109 | 103 | 94.8% | 92.6% | 92 | 90.2 | 99.1 | 98.3% | 96.5% | 97.9% | 98.4% |
| CSc1nc2ccc(C)cc2cc1/C=C1/C=C(c2ccccc2)NC1=O | 75.2% | 69.4 | 65.8 | 72.8% | 19.2% | 36.4% | 67.6% | 47.2% | 2.66% (active) | 69.8 | 47.4 | 41.3% | 40.4% | 38.5 | 79.1 | 66.3 | 36.7% | 39.5% | 80% | 64.1% |
